Results from PubChem BioAssay (Tox21).
Activity calls are given as the source filed them. Where a call stands in place of a potency, no number is given. Unless noted, the call rests on the fitted dose curve; in most records, active means well fitted curve in the direction sought with a large enough effect in the repeat runs; inconclusive means weak or mixed curves; inactive means no such curve, though single readings can be large; an effect the other way counts as inactive or inconclusive.

Tests used:
[1] = qHTS assay to identify small molecule antagonists of the thyroid receptor (TR) signaling pathway - cell viability counter screen (AID 743064); further: nearly all actives have a fitted effect of over 50% in size
How it was run: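 Same-well viability check: GH3.TRE-Luc cells stimulated with 1 nM T3 alongside test compound for 23.5 h, followed by CellTiter-Fluor fluorescence.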

[2] = qHTS assay to identify small molecule antagonists of the thyroid receptor (TR) signaling pathway (AID 743065); further: nearly all actives have a fitted effect of over 55% in size; further: potency means the concentration at half of the fitted maximal effect
How it was run: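 GH3.TRE-Luc rat pituitary cells carrying two TR response elements driving luciferase were plated for 4 h, given compound plus 1 nM T3 (final), and incubated 23.5 h at 37 C. ONE-Glo luminescence measured reporter inhibition; CellTiter-Fluor fluorescence tracked cytotoxicity.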

[3] = tested on: thyroid hormone receptor (rat, GH3 cells); assay: qHTS assay to identify small molecule agonists of the thyroid receptor (TR) signaling pathway (AID 743066; calls by dose curve)
[4] = qHTS assay to identify small molecule antagonists of the estrogen receptor alpha (ER-alpha) signaling pathway - cell viability counter screen (AID 743074; calls by dose curve;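 further: HEK293 cells carrying ER-alpha-UAS-bla reporter stimulated with 17beta-estradiol; nearly all actives have a fitted effect of over 45% in size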)
[5] = qHTS assay to identify small molecule antagonists of the estrogen receptor alpha (ER-alpha) signaling pathway using the BG1 cell line - cell viability counter screen (AID 743081);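 further: compound given together with 17beta-estradiol as the ER stimulus; nearly all actives have a fitted effect of over 45% in size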
[6] = target: Estrogen receptor (Homo sapiens) (UniProt P03372); assay: qHTS assay to identify small molecule agonists of the estrogen receptor alpha (ER-alpha) signaling pathway (AID 743075; calls by dose curve;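 further: HEK293 GripTite cells with ER-alpha and UAS-driven beta-lactamase reporter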; further: potency means the concentration at half of the fitted maximal effect)
Sequence of Estrogen receptor (Homo sapiens) (P03372 whole entry, looked up): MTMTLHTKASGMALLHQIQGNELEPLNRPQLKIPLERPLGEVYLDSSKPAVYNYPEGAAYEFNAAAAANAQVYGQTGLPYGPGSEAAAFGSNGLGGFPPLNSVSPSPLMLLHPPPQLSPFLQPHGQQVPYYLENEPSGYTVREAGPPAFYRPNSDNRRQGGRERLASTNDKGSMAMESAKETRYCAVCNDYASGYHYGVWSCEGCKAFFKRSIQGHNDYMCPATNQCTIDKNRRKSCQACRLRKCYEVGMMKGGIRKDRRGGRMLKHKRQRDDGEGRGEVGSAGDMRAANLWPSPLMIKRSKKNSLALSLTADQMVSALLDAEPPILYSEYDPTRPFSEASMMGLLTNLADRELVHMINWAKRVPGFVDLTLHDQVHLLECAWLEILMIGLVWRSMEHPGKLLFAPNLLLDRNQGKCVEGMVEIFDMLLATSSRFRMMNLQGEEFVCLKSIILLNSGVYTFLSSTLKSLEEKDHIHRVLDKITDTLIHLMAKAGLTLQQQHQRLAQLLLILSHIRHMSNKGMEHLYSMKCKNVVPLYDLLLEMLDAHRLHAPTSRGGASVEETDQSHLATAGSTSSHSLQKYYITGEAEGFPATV

[7] = target: Estrogen receptor (Homo sapiens) (UniProt P03372); assay: qHTS assay to identify small molecule agonists of the estrogen receptor alpha (ER-alpha) signaling pathway using the BG1 cell line (AID 743079); settings: BG1Luc4E2 cells, ERE-luciferase agonist, 22 h; activation: at 70.3 µM (top of the series); further: nearly all actives have a fitted effect of over 20% in size; further: potency means the concentration at half of the fitted maximal effect
[8] = target: Aromatase (Homo sapiens) (UniProt P11511); assay: qHTS assay to identify aromatase inhibitors (AID 743083); further: nearly all actives have a fitted effect of over 55% in size
Sequence of Aromatase (Homo sapiens) (P11511 whole entry, looked up): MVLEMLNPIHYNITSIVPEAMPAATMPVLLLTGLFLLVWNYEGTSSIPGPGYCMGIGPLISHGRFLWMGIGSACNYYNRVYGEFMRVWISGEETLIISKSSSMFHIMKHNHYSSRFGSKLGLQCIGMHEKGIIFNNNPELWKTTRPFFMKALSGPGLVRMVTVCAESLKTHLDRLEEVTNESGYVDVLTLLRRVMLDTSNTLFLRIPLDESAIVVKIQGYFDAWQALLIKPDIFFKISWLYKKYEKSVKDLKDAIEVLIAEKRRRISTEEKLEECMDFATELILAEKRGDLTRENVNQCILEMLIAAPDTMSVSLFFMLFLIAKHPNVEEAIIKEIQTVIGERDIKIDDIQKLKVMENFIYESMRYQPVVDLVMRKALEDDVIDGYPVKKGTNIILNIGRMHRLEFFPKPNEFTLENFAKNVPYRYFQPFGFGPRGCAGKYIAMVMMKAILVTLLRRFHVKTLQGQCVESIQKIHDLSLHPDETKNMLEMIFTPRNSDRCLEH

[9] = qHTS assay to identify small molecule antagonists of the estrogen receptor alpha (ER-alpha) signaling pathway using the BG1 cell line (AID 743080; calls by dose curve;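 further: BG1 cells stimulated with 17beta-estradiol alongside compound; nearly all actives have a fitted effect of over 25% in size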)
How it was run: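 Readout is ONE-Glo luminescence, taken 30 min at room temperature after reagent addition, preceded by a CellTiter-Fluor viability read; BG1-Luc-4E2 cells had received compound and 17beta-estradiol for 21.5 h at 37 C.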

SMILES | Potency [1] | Potency [2] | Potency [3] | Potency [4] | Potency [5] | Potency [6] | Potency [7] | Potency [8] | activation [7] | Potency [9]
Nc1nc(=O)n([C@@H]2CS[C@H](CO)O2)cc1F | inactive | inactive | inactive | inactive | inactive |  |  |  |  | 
C[C@H]1C[C@H]2[C@@H]3CCC4=CC(=O)C=C[C@]4(C)[C@@]3(F)[C@@H](O)C[C@]2(C)[C@@]1(O)C(=O)CCl | inactive | inactive | inactive | inactive |  | inactive | inactive | inactive |  | 
C[C@]12CC[C@@H]3c4ccc(OC(=O)c5ccccc5)cc4CC[C@H]3[C@@H]1CC[C@@H]2O | inactive | inactive | inactive | inactive | inactive | 0.0007 µM [inconclusive] (active) |  | inactive | 82.8% (active) | 
CCCN(CC)C(CC)C(=O)Nc1c(C)cccc1C (centres undefined) | inactive | inactive | inactive | inactive |  | inactive | inactive | inactive |  | inactive
C[C@]12C=CC(=O)C=C1CC[C@@H]1[C@@H]2[C@@H](O)C[C@@]2(C)[C@H]1CC[C@]2(O)C(=O)COC(=O)CCC(=O)O | inactive | inactive | inactive | inactive |  | inactive |  | inactive |  | 
CC(C)C[C@H](NC(=O)[C@@H](Cc1c[nH]c2ccccc12)NC(=O)[C@H](Cc1ccc(O)cc1)NC(=O)[C@H](CO)NC(=O)[C@H](Cc1c[nH]c2ccccc12)NC(=O)[C@H](Cc1cnc[nH]1)NC(=O)[C@@H]1CCC(=O)N1)C(=O)N[C@@H](CCCN=C(N)N)C(=O)N1CCC[C@@H]1C(=O)NCC(N)=O | inactive | inactive | inactive | inactive | inactive |  |  | inactive |  | 
C[C@]12CCC(=O)C=C1CC[C@@H]1[C@@H]2[C@@H](O)C[C@@]2(C)[C@H]1CC[C@]2(O)C(=O)COP(=O)(O)O | inactive | inactive | inactive | inactive | inactive |  | 29.8 µM (active) | inactive |  | 
CCCC(=O)O[C@]1(C(=O)COC(=O)CC)[C@@H](C)C[C@H]2[C@@H]3CCC4=CC(=O)C=C[C@]4(C)[C@@]3(F)[C@@H](O)C[C@@]21C | inactive | inactive | inactive | inactive |  | inactive | inactive | inactive |  | 
CC(C)(S)[C@@H](N)C(=O)O | inactive | inactive | inactive | inactive | inactive |  |  | inactive |  | 
CC(=O)OCC(=O)[C@@]1(O)[C@H](C)C[C@H]2[C@@H]3C[C@H](F)C4=CC(=O)C=C[C@]4(C)[C@H]3[C@@H](O)C[C@@]21C | inactive | inactive | inactive | inactive |  | inactive | inactive | inactive |  | 
Cc1cc(Nc2ccccc2C(=O)O)ccc1Cl | inactive | 26.6 µM (active) | inactive | inactive |  | inactive |  | inactive |  | inactive
